Test results published in PubChem BioAssay AID687042 (Broad Institute, 2013).
Calls of active or inactive are those of the source.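 Rule for the calls: active = absorbance drop of 50% or more relative to neutral controls, with potency under twice the top valid dose; inactive = the rest, including effects in the opposite direction.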

Molecular target: Protein disulfide-isomerase A6 (Homo sapiens) (UniProt Q15084)
Assay: ERp5 insulin-reduction activity inhibitors – biochemical, insulin aggregation, absorbance, dry powder, set 2, selectivity assay for PDI inhibitor project, dose response (AID 687042)

Protein disulfide-isomerase A6 (Homo sapiens), sequence (Q15084 whole entry, looked up): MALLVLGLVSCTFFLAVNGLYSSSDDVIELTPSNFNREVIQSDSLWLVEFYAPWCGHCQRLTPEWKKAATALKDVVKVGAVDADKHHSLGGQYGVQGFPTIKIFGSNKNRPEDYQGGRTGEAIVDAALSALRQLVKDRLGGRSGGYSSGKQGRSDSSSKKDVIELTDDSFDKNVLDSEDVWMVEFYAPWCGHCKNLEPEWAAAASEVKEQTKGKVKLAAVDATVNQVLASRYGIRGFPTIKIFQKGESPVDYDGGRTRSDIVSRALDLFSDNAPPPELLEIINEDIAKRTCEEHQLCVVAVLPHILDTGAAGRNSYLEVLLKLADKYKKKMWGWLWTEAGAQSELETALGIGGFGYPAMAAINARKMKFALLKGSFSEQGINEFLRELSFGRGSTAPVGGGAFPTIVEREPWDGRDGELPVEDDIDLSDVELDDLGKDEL

CCOC(=O)C1(CCOc2ccccc2)CCN(Cc2cccc(Cl)c2)CC1 was tested, and the outcome was “inactive”.
With CCOC(=O)C1(CCOC)CCCN(Cc2ccc(Cl)cc2)C1 (centres undefined) the outcome was “inactive”.
With CCN(C)C(=O)C1(CCOc2ccccc2)CCN(Cc2ccc(O)c(Cl)c2)CC1 the outcome was “inactive”.
With C=CCOc1ccc(CN2CCC(CCOc3ccccc3)(C(=O)N3CCCC3)CC2)cc1Cl the outcome was “inactive”.
For C=CCOc1ccc(CN2CCC(CCOc3ccccc3)(C(=O)NCC)CC2)cc1Cl, the outcome was “inactive”.
With CC(C)(C)OC(=O)C1(CCOc2ccccc2)CCN(Cc2ccc(O)c(Cl)c2)CC1 the outcome was “inactive”.
In the case of CCNC(=O)C1(CCOc2ccccc2)CCN(Cc2ccc(O)c(Cl)c2)CC1, the outcome is reported as “inactive”.
In the case of CCOC(=O)C1(CCOc2ccccc2)CCN(Cc2ccc3[nH]c(=O)oc3c2)CC1, the outcome is reported as “inactive”.
With CCOC(=O)C1(CCOc2ccccc2)CCN(Cc2ccc(OC)cc2)CC1 the outcome was “inactive”.
In the case of CCOC(=O)C1(Cc2ccccc2)CCN(Cc2ccc(O)c(Cl)c2)CC1, the outcome is reported as “inactive”.
CCOC(=O)C1(CCOc2ccccc2)CCN(C(=O)c2ccc(O)c(Cl)c2)CC1 was tested, and the outcome was “inactive”.
With CCOC(=O)C1(CCOc2ccccc2)CCN(Cc2ccc(O)c(Cl)c2)CC1 the outcome was “inactive”.
C=CCOc1ccc(CN2CCC(CCOc3ccccc3)(C(=O)O)CC2)cc1Cl was tested, and the outcome was “inactive”.
CC(C)OC(=O)C1(CCOc2ccccc2)CCN(Cc2ccc(O)c(Cl)c2)CC1 was tested, and the outcome was “inactive”.
O=C(N1CCCC1)C1(CCOc2ccccc2)CCN(Cc2ccc(O)c(Cl)c2)CC1 was tested, and the outcome was “inactive”.
CCOC(=O)C1(CCOc2ccccc2)CCN(C(=O)OC(C)(C)C)CC1 was tested, and the outcome was “inactive”.
With C=CCOc1ccc(CN2CCC(CCOc3ccccc3)(C(=O)NC3CCCC3)CC2)cc1Cl the outcome was “inactive”.
CCOC(=O)C1CCN(C(=O)OC(C)(C)C)CC1 was tested, and the outcome was “inactive”.
CCOC(=O)C1(CCOC)CCN(Cc2ccc(O)c(Cl)c2)CC1 was tested, and the outcome was “inactive”.
With C=CCOc1ccc(CN2CCC(CCOc3ccccc3)(C(=O)OCC)CC2)cc1Cl the outcome was “inactive”.
C/C1=C\C[C@H](OC(=O)c2ccc(O)cc2)/C(C)=C/[C@@H](O)C(C)(C)CCC1 was tested, and the outcome was “inactive”.
With O=C(Nc1ccccc1)C1(CCOc2ccccc2)CCN(Cc2ccc(O)c(Cl)c2)CC1 the outcome was “inactive”.
CCOC(=O)C1(CCOc2ccccc2)CCN(Cc2ccc(O)cc2)CC1 was tested, and the outcome was “inactive”.
In the case of C/C1=C\[C@@H](O)C(C)(C)CCCC2(C)OC2C[C@@H]1OC(=O)c1ccc(O)cc1 (some centres undefined), the outcome is reported as “inactive”.
CCOC(=O)C1(CCOc2ccccc2)CCN(Cc2ccc(OC)c(Cl)c2)CC1 was tested, and the outcome was “inactive”.
With CCOC(=O)c1c(CN2CCN(CCO)CC2)n(-c2ccccc2)c2cc(Br)c(O)cc12 the outcome was “inactive”.
In the case of O=C(NC1CCCC1)C1(CCOc2ccccc2)CCN(Cc2ccc(O)c(Cl)c2)CC1, the outcome is reported as “inactive”.
CCOC(=O)C1(Cc2cccc(OC)c2)CCN(Cc2ccc(O)c(Cl)c2)CC1 was tested, and the outcome was “inactive”.
For C=CCOc1ccc(CN2CCC(CCOc3ccccc3)(C(=O)N(C)CC)CC2)cc1Cl, the outcome was “inactive”.
